Source: the supplement of paper PMC12669032
Unmarked numbers belong to inactive results.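 The calls were made as follows: active = AUC reduced over 20% with Padj below 0.05 in at least 2 of 3 replicates; inactive = otherwise.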

Experiments:
Assay in all cases: growth AUC relative to DMSO control (median of replicates) (fraction); higher = more growth (less inhibition), active = hit call of the paper
Conditions in all cases: 20 µM; 24 h
[1] = system: Akkermansia muciniphila
Method in brief: (§1)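 Gut bacterial monocultures were grown anaerobically at 37 °C in mGAM from a starting OD600 of 0.05 with 20 µM compound (1% DMSO), in round-bottom 96-well plates under pierced gas-permeable seals, and OD600 was read hourly for 24 h. With the minimum OD set to 0, area under the growth curve was normalised to the plate median of solvent-only wells, or to row and column medians on the industrial chemical plate. Each value is the median of three biological replicates grown on separate days.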

[2] = system: Bacteroides caccae
Method in brief: as §1

[3] = system: Bacteroides clarus
Method in brief: as §1

[4] = system: Bacteroides dorei
Method in brief: as §1

[5] = system: Bacteroides stercoris
Method in brief: as §1

[6] = system: Bacteroides thetaiotaomicron
Method in brief: as §1

[7] = system: Bacteroides uniformis
Method in brief: as §1

[8] = system: Bifidobacterium longum subsp. longum
Method in brief: as §1

[9] = system: Clostridium difficile
Method in brief: as §1

[10] = system: Collinsella aerofaciens
Method in brief: as §1

[11] = system: Coprococcus comes
Method in brief: as §1

[12] = system: Escherichia coli ED1a
Method in brief: as §1

[13] = system: Escherichia coli IAI1
Method in brief: as §1

[14] = system: Eubacterium rectale
Method in brief: as §1

[15] = system: Fusobacterium nucleatum subsp. animalis
Method in brief: as §1

[16] = system: Lactobacillus gasseri
Method in brief: as §1

[17] = system: Lactobacillus paracasei
Method in brief: as §1

[18] = system: Odoribacter splanchnicus
Method in brief: as §1

[19] = system: Parabacteroides distasonis
Method in brief: as §1

[20] = system: Parabacteroides merdae
Method in brief: as §1

Compound | growth AUC [1] | growth AUC [2] | growth AUC [3] | growth AUC [4] | growth AUC [5] | growth AUC [6] | growth AUC [7] | growth AUC [8] | growth AUC [9] | growth AUC [10] | growth AUC [11] | growth AUC [12] | growth AUC [13] | growth AUC [14] | growth AUC [15] | growth AUC [16] | growth AUC [17] | growth AUC [18] | growth AUC [19] | growth AUC [20]
CCOP(=S)(OCC)Oc1ccc2c(C)c(Cl)c(=O)oc2c1 | 1.1 | 0.952 | 0.957 | 0.98 | 0.891 | 0.934 | 0.95 | 0.968 | 1 | 1 | 1 | 1.02 | 1.01 | 1.11 | 1.01 | 0.991 | 0.998 | 1.01 | 0.748 (active) | 0.897
COC(=O)C1(O)c2ccccc2-c2ccccc21 | 0.893 | 1.03 | 0.97 | 1 | 1.01 | 0.981 | 0.984 | 0.996 | 0.991 | 1.03 | 0.939 | 0.966 | 1.01 | 0.95 | 0.911 | 1.07 | 1 | 0.988 | 1.03 | 0.993
CNC1=C(c2cccc(C(F)(F)F)c2)C(=O)C(c2ccccc2)O1 (stereo not given) | 0.993 | 1.02 | 0.953 | 1.01 | 1.01 | 0.986 | 0.972 | 0.888 | 1.08 | 1.02 | 1.06 | 0.998 | 0.992 | 1 | 0.969 | 0.985 | 0.781 | 1.07 | 0.951 | 0.969
Oc1ccc(-c2ccccc2)cc1 | 0.809 | 1.03 | 0.948 | 0.991 | 0.815 | 0.985 | 0.957 | 0.899 | 1.03 | 1 | 1.01 | 0.991 | 0.987 | 1 | 0.968 | 1.04 | 0.693 | 1.09 | 1.02 | 0.989
CC1CNC(=S)N1 (stereo not given) | 1 | 1.03 | 1.03 | 1.04 | 1.09 | 1 | 1 | 1.01 | 1.06 | 1.04 | 1.03 | 1.01 | 1.06 | 1.06 | 1.05 | 0.989 | 1.06 | 1.02 | 0.983 | 1.02
CCC(C)(C)C(=O)OC1=C(c2ccc(Cl)cc2Cl)C(=O)OC12CCCCC2 | 1.03 | 1 | 0.975 | 0.976 | 0.978 | 0.946 | 0.911 | 0.99 | 0.973 | 0.987 | 0.977 | 0.966 | 0.949 | 0.906 | 0.968 | 0.928 | 0.987 | 1.02 | 0.861 | 0.968
Nc1nc(N)nc(Cl)n1 | 1.01 | 1.05 | 1.02 | 1.01 | 1.16 | 1.01 | 1.02 | 1.01 | 1.03 | 0.992 | 1.02 | 1.04 | 1.01 | 0.971 | 1.08 | 1.02 | 0.991 | 1 | 1.01 | 1.02
CC1=C(C(=O)Nc2ccccc2)S(=O)(=O)CCO1 | 0.915 | 0.983 | 0.976 | 0.977 | 1.02 | 0.994 | 0.981 | 0.944 | 0.973 | 1.02 | 0.986 | 1.02 | 0.994 | 0.985 | 0.959 | 0.998 | 0.981 | 0.962 | 0.975 | 1
CN(C)C(=O)Nc1cccc(OC(=O)NC(C)(C)C)c1 | 1.19 | 0.771 | 1.01 | 0.977 | 1.4 | 0.958 | 0.883 | 1.01 | 0.928 | 0.918 | 0.974 | 0.995 | 0.972 | 1.19 | 1.07 | 0.934 | 0.934 | 0.551 (active) | 1.01 | 0.959
COc1cc(OC)n2nc(S(=O)(=O)Nc3c(Cl)ccc(C)c3Cl)nc2n1 | 1.05 | 0.98 | 0.962 | 1.06 | 0.969 | 0.99 | 0.964 | 0.976 | 1.08 | 1.11 | 1.02 | 0.993 | 1.02 | 0.994 | 0.9 | 1.09 | 0.978 | 1.02 | 1.06 | 0.986
CCOP(=O)(OCC)Oc1ccc(S(C)(=O)=O)cc1 | 1.01 | 0.99 | 0.995 | 1.01 | 0.937 | 0.997 | 1.03 | 1.04 | 0.991 | 1.01 | 1.01 | 0.98 | 0.977 | 1.13 | 0.996 | 1 | 0.976 | 1 | 1.11 | 1.03
CN/C(=N\[N+](=O)[O-])NCc1cnc(Cl)s1 | 0.906 | 0.93 | 1.02 | 1.03 | 1.17 | 1 | 1 | 1.03 | 0.979 | 0.988 | 1.01 | 1.02 | 1 | 1.07 | 1.09 | 0.959 | 1 | 1.02 | 0.965 | 0.975
c1ccc(-c2ccccc2)cc1 | 1.09 | 0.985 | 1.03 | 0.967 | 1.22 | 0.969 | 1.01 | 1.03 | 0.948 | 0.963 | 0.991 | 1.03 | 1.01 | 1.09 | 1.1 | 0.94 | 0.749 | 0.945 | 1.04 | 0.998
CCN(CC)c1nc(C)cc(OP(=S)(OC)OC)n1 | 0.948 | 0.979 | 0.974 | 1 | 0.927 | 0.945 | 0.976 | 0.967 | 1.02 | 0.989 | 0.982 | 1.03 | 0.978 | 1.06 | 0.996 | 0.984 | 0.982 | 0.966 | 0.813 | 0.962
COC(=O)NC(=S)Nc1ccccc1NC(=S)NC(=O)OC | 1.04 | 0.99 | 0.985 | 1.01 | 1.12 | 0.981 | 0.988 | 0.958 | 0.951 | 1.01 | 0.93 | 0.995 | 0.996 | 1.14 | 1.12 | 0.835 | 1.01 | 1.05 | 0.944 | 1.03
COCC(=O)N(c1c(C)cccc1C)[C@@H](C)C(=O)OC | 1.19 | 0.953 | 0.968 | 0.922 | 1 | 1.04 | 0.981 | 1.04 | 1.04 | 0.973 | 1.04 | 1.01 | 1 | 1.09 | 1.1 | 0.893 | 1.01 | 0.996 | 0.796 | 0.996
ClCC1C(CCl)C2(Cl)C(Cl)=C(Cl)C1(Cl)C2(Cl)Cl (stereo not given) | 0.995 | 0.971 | 0.999 | 0.972 | 0.985 | 0.994 | 1.01 | 1.02 | 0.989 | 0.962 | 0.945 | 0.973 | 1 | 1.02 | 1.08 | 0.931 | 0.974 | 1.06 | 1.01 | 0.995
